Numbering of substitutions follows the chain as printed; changes in the protein carry UniProt numbers. In all, about 16,000 sequences were measured (“ka relative to ugcaugu”: median about 0.0091, highest 2% from about 0.032 on). The sample as a whole holds a higher share of the highest values than the screen did.

First the molecules themselves.
T1: RBFOX1 RRM (Homo sapiens, UniProt Q9NWB1 109-208)
T1 sequence: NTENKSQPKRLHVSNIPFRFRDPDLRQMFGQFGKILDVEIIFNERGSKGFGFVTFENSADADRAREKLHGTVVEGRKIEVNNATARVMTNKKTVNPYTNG

B1: UCAAACU (DNA:RNA)
RNA: GGGAGACCGGAAUUCAGAUUGUCCUCAAACUUUAAAUCCCGUCGUAGCCACCA
DNA 1: CAATCTGAATTCCGGTCTCCC
DNA 2: TGGTGGCTACGACGGGATT
B2: AUUAGUA (DNA:RNA)
RNA: B1 RNA with U25A, C26U, A27U, A29G, C30U, U31A
DNA 1: CAATCTGAATTCCGGTCTCCC
DNA 2: TGGTGGCTACGACGGGATT
B3: CGGAAGU (DNA:RNA)
RNA: B1 RNA with U25C, C26G, A27G, C30G
DNA 1: CAATCTGAATTCCGGTCTCCC
DNA 2: TGGTGGCTACGACGGGATT
B4: UCUUCCA (DNA:RNA)
RNA: B1 RNA with A27U, A28U, A29C, U31A
DNA 1: CAATCTGAATTCCGGTCTCCC
DNA 2: TGGTGGCTACGACGGGATT
B5: GCCUGUC (DNA:RNA)
RNA: B1 RNA with U25G, A27C, A28U, A29G, C30U, U31C
DNA 1: CAATCTGAATTCCGGTCTCCC
DNA 2: TGGTGGCTACGACGGGATT
B6: CGCCUGC (DNA:RNA)
RNA: GGGAGACCGGAAUUCAGAUUGUCCCGCCUGCUUAAAUCCCGUCGUAGCCACCA
DNA 1: CAATCTGAATTCCGGTCTCCC
DNA 2: TGGTGGCTACGACGGGATT
B7: GCCCUGC (DNA:RNA)
RNA: B6 RNA with C25G, G26C
DNA 1: CAATCTGAATTCCGGTCTCCC
DNA 2: TGGTGGCTACGACGGGATT
B8: GCUUGCC (DNA:RNA)
RNA: B1 RNA with U25G, A27U, A28U, A29G, U31C
DNA 1: CAATCTGAATTCCGGTCTCCC
DNA 2: TGGTGGCTACGACGGGATT
B9: GCCUGUG (DNA:RNA)
RNA: B6 RNA with C25G, G26C, C28U, U29G, G30U, C31G
DNA 1: CAATCTGAATTCCGGTCTCCC
DNA 2: TGGTGGCTACGACGGGATT
B10: GCCUGCU (DNA:RNA)
RNA: B1 RNA with U25G, A27C, A28U, A29G
DNA 1: CAATCTGAATTCCGGTCTCCC
DNA 2: TGGTGGCTACGACGGGATT
B11: CCGCCUG (DNA:RNA)
RNA: B6 RNA with G26C, C27G, U29C, G30U, C31G
DNA 1: CAATCTGAATTCCGGTCTCCC
DNA 2: TGGTGGCTACGACGGGATT
B12: GCCUUGC (DNA:RNA)
RNA: B6 RNA with C25G, G26C, C28U
DNA 1: CAATCTGAATTCCGGTCTCCC
DNA 2: TGGTGGCTACGACGGGATT
B13: GCCCCUG (DNA:RNA)
RNA: B6 RNA with C25G, G26C, U29C, G30U, C31G
DNA 1: CAATCTGAATTCCGGTCTCCC
DNA 2: TGGTGGCTACGACGGGATT
B14: GCCCGCU (DNA:RNA)
RNA: B1 RNA with U25G, A27C, A28C, A29G
DNA 1: CAATCTGAATTCCGGTCTCCC
DNA 2: TGGTGGCTACGACGGGATT
B15: CGCCUUG (DNA:RNA)
RNA: B6 RNA with G30U, C31G
DNA 1: CAATCTGAATTCCGGTCTCCC
DNA 2: TGGTGGCTACGACGGGATT
B16: GCUGCUU (DNA:RNA)
RNA: B1 RNA with U25G, A27U, A28G, A29C, C30U
DNA 1: CAATCTGAATTCCGGTCTCCC
DNA 2: TGGTGGCTACGACGGGATT
B17: CAACUCA (DNA:RNA)
RNA: B6 RNA with G26A, C27A, G30C, C31A
DNA 1: CAATCTGAATTCCGGTCTCCC
DNA 2: TGGTGGCTACGACGGGATT
B18: GAUCAAG (DNA:RNA)
RNA: B6 RNA with C25G, G26A, C27U, U29A, G30A, C31G
DNA 1: CAATCTGAATTCCGGTCTCCC
DNA 2: TGGTGGCTACGACGGGATT
B19: CAUAUGA (DNA:RNA)
RNA: B6 RNA with G26A, C27U, C28A, C31A
DNA 1: CAATCTGAATTCCGGTCTCCC
DNA 2: TGGTGGCTACGACGGGATT
B20: ACAUCGA (DNA:RNA)
RNA: B1 RNA with U25A, A28U, A29C, C30G, U31A
DNA 1: CAATCTGAATTCCGGTCTCCC
DNA 2: TGGTGGCTACGACGGGATT

This assay addresses T1, RBFOX1 RRM. Nature of the assay: EMSA; HiTS-Eq, 1 nM pool, 10 min; buffer printed only for the single-RNA assays: 10 mM Tris pH 7.5, 150 mM NaCl, 3.4 mM EDTA, 0.001% NP-40, 30 C. To be noted: tags: His6 N-terminal (pET28a); label: 5' 32P. In a few lines: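 Purified wild-type or mutant RbFox RRM at increasing concentrations was equilibrated with 1 nM of 5′-radiolabelled RNA carrying 7 randomized nucleotides for 10 min in 50 µL. Unbound RNA was separated by 8% native PAGE and sequenced. Relative association constants came from read-count changes of each RNA species compared with the control reaction, normalised to the cognate motif.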
As for B1, the binding signal is 0.00177 KA relative to UGCAUGU. Consider B2, for which the binding signal was 0.00672 KA relative to UGCAUGU. In the case of B3 it was 0.0236 KA relative to UGCAUGU. The value for B4 was 0.00385 KA relative to UGCAUGU.

For B5, the binding signal was 0.0275 KA relative to UGCAUGU. In the case of B6 it was 0.0343 KA relative to UGCAUGU. In the case of B7 it was 0.0133 KA relative to UGCAUGU; in that of B8, 0.0307 KA relative to UGCAUGU. The value for B9 was 0.034 KA relative to UGCAUGU; that for B10 was 0.0359 KA relative to UGCAUGU; that for B11 was 0.0178 KA relative to UGCAUGU. For the molecule B12, the binding signal was 0.0319 KA relative to UGCAUGU. In the case of B13 it was 0.016 KA relative to UGCAUGU; in that of B14, 0.0168 KA relative to UGCAUGU; in that of B15, 0.0242 KA relative to UGCAUGU. The value for B16 was 0.0216 KA relative to UGCAUGU. The value for B17 was 0.0014 KA relative to UGCAUGU; that for B18 was 0.0079 KA relative to UGCAUGU; that for B19 was 0.00465 KA relative to UGCAUGU.

As for B20, the binding signal is 0.00224 KA relative to UGCAUGU.

The record behind these values is PMC9911399, “Two distinct binding modes provide the RNA-binding protein RbFox with extraordinary sequence specificity”.
